The list is not random: actives were taken first. Their share in the collection is about 3%.
MITF TRPM1 inh: inhibitors of MITF-dependent TRPM1 promoter reporter, primary screen, cell-based, SK-MEL-5, single point, luciferase; SK-MEL-5 TRPM1 promoter luciferase, 24 h; inhibition, % at 12.5 µM; actives 0.83% (n = 330,000); AID 488899, 2010;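 active = mean inhibition across replicates of 60% or more, whatever share of single replicates reaches that level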
MITF TRPM1 HTS: activators of MITF-driven TRPM1 promoter reporter, primary screen, cell-based, SK-MEL-5, luciferase, single point | actives 0.75% (n = 300,000) | activation, % at 12.5 µM | AID 588334, 2011 | SK-MEL-5 TRPM1-promoter luciferase, 24 h; % of positive control, neutral wells = 0;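 active = mean activation of at least 80% with every replicate also reaching 80%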;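 note: 0% = neutral control wells and 100% = parthenolide positive control wells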
TROY NFkB inh: inhibitors of TROY-driven NF-kB signaling, primary screen, Q293 LMP1-TROYcd cells, NF-kB luciferase, uHTS; Q293 LMP1-TROYcd NF-kB luciferase reporter, 4 h; inhibition, % at 10 µM; actives 0.98% (n = 360,000); AID 1347056, 2019;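 active = compounds whose plate-normalised and pattern-corrected inhibition of the luciferase reporter signal at the single screening dose is 50% or more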
TWEAK-Fn14 inh: inhibitors of TWEAK-Fn14 signaling, primary screen, luciferase reporter cells, uHTS; TWEAK-stimulated Fn14 reporter cells, luciferase luminescence, 8 h; inhibition, % at 10 µM; actives 2% (n = 360,000); AID 1159606, 2016; in the data active = inhibition above about 50%
LGR2 antag: inhibitors of bursicon-induced LGR2 CRE-luciferase signal, primary screen, cell-based, HEK293, CRE-luciferase reporter, bursicon stimulation; AID 720647, 2013; inhibition, % at 9.99 µM; actives 0.35% (n = 380,000); Drosophila bursicon receptor LGR2 (rickets); bursicon-stimulated, 4 h;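 active = drop in luminescence signal, shown as inhibition above about 50% in the replicate tests, limit read from the data, passing the limit was not always enough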;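 note: agonist challenge used bursicon conditioned medium at about half maximal strength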
LMP1 NFkB inh: EBV LMP1-driven NF-kappaB luciferase reporter inhibitors, primary screen, cell-based, luminescence, single point; actives 0.69% (n = 350,000); AID 504558, 2011; inhibition, % at 12.5 µM; LMP1-induced NF-kappaB luciferase reporter cells; in the data active = inhibition above about 41%;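 note: 0% = neutral control wells and 100% = reference inhibitor control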
* hit, by the source's call; x = not tested or not shown.

SMILES	MITF TRPM1 inh	MITF TRPM1 HTS	TROY NFkB inh	TWEAK-Fn14 inh	LGR2 antag	LMP1 NFkB inh
CCS(=O)(=O)Nc1ccc2c(c1)C(=O)N(C)C[C@H](OC)[C@H](C)CN(C(=O)C1CCC1)[C@H](C)CO2	x	x	x	x	-9	x
Cc1ccccc1Cn1c(O)c(N=NC(=S)Nc2ccccc2F)c2ccccc21	13	-16	-16	-8	20	44*
CC(Nc1nc(-c2ccc(F)cc2)cs1)c1nc2cc(Cl)c(N3CCCCC3)cc2n1CCOCCO (centres undefined)	-12	13	-14	-16	6	5
COc1ccc(NC(=O)CSc2ccc3ccccc3c2)cc1S(=O)(=O)N1CCCCC1	12	-14	19	59*	15	10
Cc1ccc(NC(=O)c2cc3ccccc3oc2=N)cc1	24	-21	38	98*	89*	50*
C[C@H](CO)N1C[C@H](C)[C@H](CN(C)C(=O)CN(C)C)Oc2cc(C3=CCCCC3)ccc2S1(=O)=O	x	x	x	x	0	x
C[C@@H]1CN([C@@H](C)CO)S(=O)(=O)c2ccc(C#C[C@@H](C)O)cc2O[C@@H]1CN(C)C(=O)Nc1ccccc1	x	x	x	x	4	x
CN(C)c1ccc2c(c1)[C@@H]1C[C@@H](CC(=O)NCc3ccc(Cl)cc3)O[C@H](CO)[C@@H]1O2	x	x	x	x	15	x
Cc1sc2nc3ccc(N4CCCCC4)nn3c(=O)c2c1C	-113	121*	-14	11	-16	-32
CO[C@@H]1CN(C)C(=O)c2cc(NC(=O)NC3CCCCC3)ccc2OC[C@H](C)N(CC2CCOCC2)C[C@@H]1C	x	x	x	x	-7	x
CCOC(=O)C1CCN(C(=O)COc2ccc(Br)cc2Br)CC1	-1	-1	-6	-7	-21	-2
CCCN1C[C@@H](C)[C@H](OC)CN(C)C(=O)c2cc(NC(=O)C3CC3)ccc2OC[C@@H]1C	x	x	x	x	11	x
Cc1cccc(/C=C/c2onc(C)c2[N+](=O)[O-])n1	x	x	x	x	71*	x
COCC(=O)N1[C@@H](CO)[C@@H](c2ccc(-c3cccc(F)c3)cc2)C12CN(C(=O)C1CC1)C2	x	x	x	x	-4	x
COc1cc(C=C2CCCC(=Cc3ccc(OCC4CO4)c(OC)c3)C2=O)ccc1OCC1CO1 (centres undefined)	x	x	-4	73*	38	49*
O=C(NCCc1ccccc1)c1ccc2c(c1)OCCO2	88*	-88	83*	99*	102*	84*
O=C(Nc1cccnc1)C(Cc1ccccc1)n1cccc1 (centres undefined)	11	-7	9	-12	-16	1
Cc1cc(C)c(C(=O)Nc2ccc3c(c2)OCCO3)c(C)c1	x	x	-70	-21	2	-22
C[C@@H]1CN([C@H](C)CO)S(=O)(=O)c2ccc(C#Cc3ccccc3F)cc2O[C@H]1CN(C)C	x	x	x	x	14	x
C[C@@H]1CN([C@H](C)CO)C(=O)c2cc(NS(=O)(=O)c3ccc(Cl)cc3)ccc2O[C@H]1CN(C)Cc1ccncc1	x	x	x	x	2	x
O=C(Nc1cccc(NC(=O)c2ccco2)c1)c1ccc2c(c1)OCCO2	-10	7	-39	-13	-18	-4
O=C(Nc1ccc2c(c1)OCCO2)C(c1cc2ccccc2o1)N1CCN(c2ccc(C(F)(F)F)cn2)CC1 (centres undefined)	x	x	86*	88*	34	x
Cc1ccc(Nc2nc(CSc3n[nH]c(N)n3)cs2)cc1	-81	93*	1	-18	-69	3
CCN1CCN(c2ccc(NC(=O)c3ccc([N+](=O)[O-])o3)cc2Cl)CC1	71*	-71	-9	24	-37	-37

Source: PubChem BioAssay (several laboratories)
